# Beta cell apopt – beta cell apoptosis inhibition | INS-1E cytokine-induced death, ATP luminescence, 48 h; percent of positive-control rescue, neutral wells zero | protection from apoptosis, % (no concentration beside the values) | 300,000 tested, 0.8% active;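 active = Every replicate reaches about 75%, or at least half do and their mean reaches it too, limit read from the data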;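 also: 0% = cytokine-treated negative control wells and 100% = positive control rescue; higher means more ATP so stronger rescue from cytokine killing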
# CSC inhib – cancer stem cell inhibition; inhibition, % at 7.5 µM; 300,000 tested, 1.1% active; AID 2717; cancer stem cell-like cells viability, luminescence; in the data active = inhibition above about 75%; tested in HMLE shEcad cells
# Mdm2 MdmX PPI – human Mdm2/MdmX binding inhibition | O15151+Q00987 | 330,000 tested, 3% active | AID 485346 | SaOS-2 split-luciferase Mdm2/MdmX complementation, luminescence | inhibition, % at 8 µM;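 active = inhibition of at least 50% at 8 µM in the primary screen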
# Target sequence (O15151 whole entry, looked up): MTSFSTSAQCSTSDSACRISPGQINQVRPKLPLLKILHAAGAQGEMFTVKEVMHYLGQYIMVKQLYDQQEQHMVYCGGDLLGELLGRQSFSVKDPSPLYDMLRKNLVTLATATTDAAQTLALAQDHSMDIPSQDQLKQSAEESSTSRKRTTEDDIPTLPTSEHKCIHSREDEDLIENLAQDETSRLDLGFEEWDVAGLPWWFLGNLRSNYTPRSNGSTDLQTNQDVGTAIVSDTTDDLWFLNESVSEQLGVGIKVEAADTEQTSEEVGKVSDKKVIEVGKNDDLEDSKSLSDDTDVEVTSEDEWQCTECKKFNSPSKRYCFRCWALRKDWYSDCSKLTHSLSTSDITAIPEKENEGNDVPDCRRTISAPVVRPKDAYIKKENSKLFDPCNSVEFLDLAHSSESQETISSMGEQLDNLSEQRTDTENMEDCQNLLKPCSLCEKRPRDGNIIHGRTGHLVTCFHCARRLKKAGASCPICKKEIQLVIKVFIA
# Target sequence (Q00987 whole entry, looked up): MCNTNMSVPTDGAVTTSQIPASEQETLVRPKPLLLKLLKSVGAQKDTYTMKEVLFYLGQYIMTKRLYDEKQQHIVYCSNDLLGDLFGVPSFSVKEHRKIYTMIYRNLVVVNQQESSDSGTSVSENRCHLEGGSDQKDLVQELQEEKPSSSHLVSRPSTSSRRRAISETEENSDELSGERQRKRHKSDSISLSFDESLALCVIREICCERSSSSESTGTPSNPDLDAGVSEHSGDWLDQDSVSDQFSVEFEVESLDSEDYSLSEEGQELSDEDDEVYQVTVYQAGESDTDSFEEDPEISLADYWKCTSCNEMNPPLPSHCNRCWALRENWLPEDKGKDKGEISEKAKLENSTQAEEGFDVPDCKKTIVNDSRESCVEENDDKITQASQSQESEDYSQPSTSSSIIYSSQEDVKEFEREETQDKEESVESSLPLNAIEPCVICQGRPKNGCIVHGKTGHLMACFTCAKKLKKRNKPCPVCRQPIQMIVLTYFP
# NR3A LBD binder – modulates the human NR3A ligand-binding domain | NR3A LBD differential scanning fluorimetry, Tm shift; 0% = protein alone, 100% = glycine-bound protein | 340,000 tested, 2.5% active | Tm shift relative to glycine control, % at 25 µM | AID 1259313;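 active = melting temperature shift of at least 10% of the positive control shift, at one fixed dose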
# MPTP block – permeability transition pore inhibition | isolated mouse mitochondria, Ca2+ swelling absorbance, 30 min | inhibition, % at 10 µM | 360,000 tested, 1.4% active | AID 602449;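 active = inhibition of 50% or more, scaled per plate between neutral and stimulator controls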;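 also: 0% = DMSO wells given calcium and 100% = 1 mM EGTA wells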
# Gli-Sufu block – Gli-Sufu pathway antagonism. Sufu-KO-LIGHT fibroblasts, Gli luciferase reporter luminescence. inhibition, % at 5 µM. 340,000 tested, 0.74% active. AID 588413;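 active = inhibition above about 55%, limit read from the data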;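 also: 0% = DMSO-treated cells and 100% = wells with medium but no cells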
# Mdm2 MdmX conf – human Mdm2/MdmX binding inhibition, confirmed. AID 489028. shares compounds with Mdm2 MdmX PPI. 10,000 tested, 55% active. luminescent assay. inhibition, % at 8 µM; in the data active = inhibition above about 40%
# FLuc counter – full-length luciferase inhibition in Mdm2/MdmX counter-screen. shares compounds with Mdm2 MdmX PPI. SaOS-2 full-length luciferase counterscreen, luminescence. inhibition, % at 8 µM. 6,200 tested, 77% active. AID 504607;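 active = mean inhibition at 8 µM reaching about 37%, which flags the compound as non-specific, limit read from the data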;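 also: p53-null SaOS-2 cells with luciferase driven by a doxycycline-inducible promoter; compound on cells about two nights before reading with doxycycline added after day one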
# An asterisk follows results filed as active; / = no result shown. Rows were chosen to be rich in hits. Some 6.6% of all compounds tested hit in one or more screens of this group.
SMILES,Beta cell apopt,CSC inhib,Mdm2 MdmX PPI,NR3A LBD binder,MPTP block,Gli-Sufu block,Mdm2 MdmX conf,FLuc counter
CC(=O)NC(c1ccco1)c1ccc2cccnc2c1O (stereo not given),90*,-1,72*,0,-3,-10,54*,28
CCC(C)(C)C(=O)O[C@H]1C[C@@H](C)C=C2C=C[C@H](C)[C@H](CC[C@@H]3C[C@@H](O)CC(=O)O3)[C@H]21,21,29,55*,-1,/,-17,22,/
COc1ccc(C(=O)N[C@H](C(=O)Nc2nc3ccccc3[nH]2)C(C)C)cc1,42,41,19,1,0,32,/,/
Cc1cc(NC(=O)C(C)SCC(=O)OCC(=O)Nc2c(C)cccc2C(C)C)no1 (stereo not given),1,/,-2,2,0,-6,/,/
COc1ccc(-c2csc3nc(C)nc(N4CCC(C)CC4)c23)cc1OC,-7,12,66*,2,6,46,38,84*
O=C(CSc1nnc(-c2ccc(C(F)(F)F)cn2)s1)c1ccc(Cl)cc1,3,-6,-6,0,2,4,/,/
N#Cc1c(SCc2c(Cl)cccc2Cl)nc(N)[nH]c1=S,-1,28,19,8,3,4,/,/
C=CCc1cccc(/C=N/NC(=O)c2ccccc2OC)c1O,94*,-2,66*,-9,9,-5,70*,47*
COc1ccc(C2NC(=O)NC3=C2CCc2ccccc23)cc1 (stereo not given),10,20,55*,-3,2,21,46*,83*
Cc1cc(C)c(-c2csc(NC(=O)c3n[nH]c(=O)c4ccccc34)n2)c(C)c1,6,/,60*,-5,9,15,62*,68*
COc1ccc(NC(=O)NCCCN2CCC(Cc3ccccc3)CC2)cc1,7,8,10,0,0,11,/,/
COC(=O)Nc1ccc(S(=O)(=O)N2CCCc3ccccc32)cc1,27,80*,55*,-2,7,-3,49*,56*
COc1ccc(C)cc1-n1nnnc1SCc1csc(C)n1,-2,4,-1,1,1,2,/,/
Cc1cc2nc(-c3ccc(SCC(=O)Nc4ccc(S(=O)(=O)N5CCCC5)cc4)nc3)[nH]c2cc1C,8,22,69*,21*,2,-71,-8,/
CC(C)S(=O)(=O)N1CCCC(c2cc(C(=O)Nc3ccc(F)c(Cl)c3)no2)C1 (stereo not given),/,/,/,/,0,/,/,/
CCOC(=O)c1ccc(NS(=O)(=O)c2ccc3oc(=O)[nH]c3c2)cc1,-1,-7,10,-15,0,-19,/,/
COc1ccc(C2CC(c3cccs3)=NN2C(=O)CCl)cc1OC (stereo not given),-36,72,99*,-3,0,8,100*,49*
Cc1ccc(S(=O)(=O)n2cc(-c3ccccc3)c3ccccc32)cc1,15,99*,63*,-1,2,19,57*,82*
COc1ccc(/C=C2\SC(=S)N(CCCC(=O)NNC(=O)c3ccccc3O)C2=O)cc1,-8,-1,57*,6,4,26,58*,46*
COc1ccc(C(=O)NCC2OCCc3ccccc32)cc1OC (stereo not given),-3,-3,2,-2,-2,-9,/,/
Cc1nn(-c2ccccc2)c(C)c1/C=N/NC(=O)c1cc(-c2ccc(Cl)s2)[nH]n1,-1,69,56*,12*,3,10,59*,49*
COC(=O)C(Oc1ccc2c(-c3ccc(OC)cc3)cc(=O)oc2c1)c1ccccc1 (stereo not given),-8,1,27,0,0,-2,/,/
CC(=O)Nc1cccc(NC(=O)CS(=O)(=O)c2cn(CC(=O)N3CCOCC3)c3ccccc23)c1,0,/,6,0,3,-5,/,/
CNC(=O)c1c(O)c2cccc3c2n(c1=O)CC3,-4,-9,75*,0,-4,9,54*,16
COc1ccc(Cc2nc3ccc(C(=O)NCC(C)(C)OC)cc3o2)cc1,/,-13,-42,0,1,-16,/,/
SMILES,Beta cell apopt,CSC inhib,Mdm2 MdmX PPI,NR3A LBD binder,MPTP block,Gli-Sufu block,Mdm2 MdmX conf,FLuc counter
Cc1cccc(/C=N/NC(=O)c2cc3c(s2)-c2ccccc2CC3)c1,-5,56,43,4,1,9,/,/
O=C(NCc1ccccc1)C1c2ccccc2OCC(=O)N1Cc1ccco1 (stereo not given),/,/,/,/,-1,/,/,/
COC(=O)c1sc(NC(=O)c2cc3c(s2)CCCC3)nc1C,13,14,-73,-20,0,-100,/,/
Cc1cccc(C(=O)N[C@H](C(=O)Nc2nc3ccccc3[nH]2)C(C)C)c1,26,69,73*,-16,0,38,68*,100*
Cc1ccc(S(=O)(=O)c2ncccc2[N+](=O)[O-])cc1,51,48,90*,-7,-1,-1,77*,52*
Cc1sc(NC(=O)c2ccco2)c(C(c2cccnc2)N2CCC(C)CC2)c1C (stereo not given),-1,-4,74*,-1,1,11,76*,77*
CCc1nnc(NC(=O)CSc2nc(-c3ccccc3)c(-c3ccccc3)o2)s1,/,48,55*,4,3,-9,42*,92*
O=c1cc(-c2ccccc2Cl)oc2c([N+](=O)[O-])c(O)cc(O)c12,9,1,83*,-9,11,6,76*,21
Cc1[nH]c(=O)[nH]c(=O)c1CSc1nnc([C@@H](NC(=O)OC(C)(C)C)C(C)C)o1,-1,3,84*,1,2,7,3,/
Cc1nn(CC(=O)NCc2cccc3ccccc23)c(=O)c2ccccc12,0,27,85*,-1,0,1,48*,64*
CC1=NN(c2ccccc2)C(=O)/C1=C\c1c(C)[nH]n(-c2ccccc2)c1=O,-3,-2,-4,-7,47,11,/,/
Cc1cc(=O)oc2cc(NC(=O)c3cccc(Br)c3)ccc12,43,17,66*,-9,2,-13,-32,/
Cc1cc(NC(=O)c2ccc(F)cc2F)n(-c2nc3ccccc3[nH]2)n1,16,-1,66*,2,1,1,40,30
COc1ccc(NC(=O)N2CCN(C(=O)c3ccco3)CC2)c(OC)c1,-7,2,24,-2,0,-7,/,/

# Compound activity from PubChem.
